Only some compounds are listed: those with a hit (about 4.2% of all), similar ones and a draw of the others.
tim10-1 inh – inhibits growth of tim10-1 mutant yeast. S. cerevisiae tim10-1 ts strain growth, BacTiter-Glo, 24 h. 330,000 tested, 2.2% active. inhibition, % at 20 µM;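 active = inhibition of at least 40%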;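 also: mutant grown at 25 °C; 0% = DMSO wells with yeast and 100% = wells holding no yeast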
NALP1 yeast inh – blocks the NALP1 inflammasome reconstituted in yeast; S. cerevisiae NALP1/ASC/caspase-1 growth, X-gal OD620, 72 h; 280,000 tested, 0.61% active; inhibition, % at 10 µM; in the data active = inhibition mostly above about 24%, no sharp cut-off; inactive = mostly below about 32%
NLRP3 yeast inh – NALP3 inhibition in yeast | Yeast reconstituted NLRP3/ASC/caspase-1, beta-gal luminescence, 24 h | inhibition, % at 10 µM | 330,000 tested, 0.39% active;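 active = inhibition of 50% or more; inactive = inhibition below 50%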;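 also: plate controls were induced DMSO wells for no effect and uninduced yeast grown without galactose for full effect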
tim23-1 inh – tim23-1 yeast growth inhibition; S. cerevisiae tim23-1 growth, BacTiter-Glo luminescence, 24 h; inhibition, % at 20 µM; 330,000 tested, 1.3% active;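 active = growth inhibition of the mutant yeast at or above 50%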;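 also: temperature-sensitive mutant grown at 25 °C; plate controls were DMSO-treated mutant yeast for no effect and medium wells lacking yeast for full effect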
V-ATPase pHluor – regulators of yeast V-ATPase proton transport; S. cerevisiae, pHLuorin cytosolic pH fluorescence; response, % at 10 µM; 350,000 tested, 0.37% active; AID 504577; in the data active = response mostly above about 7.3%, no sharp cut-off; inactive = mostly below about 5.4%; also: actives read high
TIM10 inh – inhibits growth of TIM10 yeast strain | S. cerevisiae TIM10 strain growth, BacTiter-Glo luminescence, 24 h | inhibition, % at 10 µM | 330,000 tested, 1.4% active | AID 463195;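 active = inhibition of 40% or more at the single tested concentration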;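 also: wild-type TIM10 isogenic control strain grown at permissive 25 °C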
tim10 confirm – TIM10 yeast growth inhibition, confirmed; shares compounds with TIM10 inh; S. cerevisiae tim10 strain growth, BacTiter-Glo luminescence, 24 h; inhibition, % at 10 µM; 4,600 tested, 63% active; AID 463215;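 active = inhibition of yeast growth at or above a set limit in either of two replicates at 10 µM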;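 also: this counterscreen used the strain with wild-type TIM10; 0% = yeast with DMSO and 100% = medium wells lacking yeast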
tim23-1 confirm – confirmation of tim23-1 mutant yeast growth inhibitors | 4,400 tested, 83% active | AID 463218 | inhibition, % at 20 µM | shares compounds with tim23-1 inh | S. cerevisiae tim23-1 growth, BacTiter-Glo luminescence, 24 h;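 active = inhibition above about 39% in either of two replicate wells at 20 µM, limit read from the data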;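 also: temperature-sensitive tim23-1 mutant grown at 25 °C; 0% = DMSO wells with yeast and 100% = medium wells without yeast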
* = called active by the depositor; · = no result given.

SMILES | tim10-1 inh | NALP1 yeast inh | NLRP3 yeast inh | tim23-1 inh | V-ATPase pHluor | TIM10 inh | tim10 confirm | tim23-1 confirm
CCn1c(CSc2nc3ccccc3s2)nc2ccccc21 | 37 | 16 | 18 | 54* | 1 | 51* | 44* | 52*
CCCCCC1C(=O)N2C=C(c3ccccc3)c3ccccc3N2C1=O (configuration not stated) | · | · | · | · | -5 | · | · | ·
CSc1ccc(/C=C(\C#N)C(=O)NC2CCCCC2C)cc1 (configuration not stated) | 39 | 30 | 1 | 59* | 0 | 56* | 65* | 39*
COc1ccc(C(=O)O/N=C(\N)Cc2ccc(Cl)cc2)cc1OC | -2 | 17 | 4 | 68* | 0 | 79* | 86* | 49*
O=C(NCc1cccnc1)C1CCN(S(=O)(=O)c2cccs2)CC1 | 4 | 2 | -7 | 2 | 6 | -1 | · | ·
Cc1cc(C(=O)N/N=C/c2cc(Br)cc(Br)c2OC(=O)c2cccc(F)c2)n[nH]1 | -6 | 14 | 10 | -11 | 4 | 6 | · | ·
O=C(c1ccccc1)c1ccc(CN2C(=O)c3ccccc3C2=O)o1 | 35 | 3 | 11 | 18 | 0 | 23 | · | ·
O=C(NC(=S)Nc1ccc(O)cc1)C1CCCC1 | 38 | · | 12 | 54* | -3 | 44* | 33* | 54*
N/C(=N\OC(=O)c1ccc(Cl)c(Cl)c1)c1cccc(CSc2ccccn2)c1 | 39 | -18 | 15 | 79* | -2 | 72* | 84* | 49*
O=C1CN(C(=S)Nc2ccccc2Cl)CCN1 | -12 | -4 | 18 | 9 | -3 | 2 | · | ·
COc1cc(C)ccc1OCCCCOc1ccccc1C(C)=O | 21 | 30 | 26 | 19 | 1 | 14 | · | ·
CCCc1ccc(C(=O)O/N=C(\N)c2ccccn2)cc1 | 34 | 12 | 32 | 51* | -7 | 52* | 64* | 57*
CC1(C)CC(=O)C(N=Nc2ccc3ncsc3c2)=C(O)C1 | 2 | 34 | -3 | 60* | 1 | 14 | · | 30
COc1ccc(Nc2nnc(SCC(=O)c3cc4ccccc4o3)s2)cc1 | 16 | · | 0 | -6 | 1 | -8 | · | ·
COc1ccc(Cc2nc3ccc(C(=O)N(C)Cc4nccs4)cc3o2)cc1OC | 8 | 22 | 5 | 10 | 2 | 0 | · | ·
CCCCCCCCCCCCCCCC(O)C(N)CO (configuration not stated) | 23 | 41 | 41 | 52* | 8 | 11 | · | 44*
Cc1ccc2cc3cc(C(=O)N4CC(C)CC(C)C4)oc3nc2c1 (configuration not stated) | 38 | -30 | -7 | 53* | 3 | 48* | 39* | 60*
CCOC(=O)c1c(NC(=O)CSc2nnnn2-c2ccc(OC)cc2)sc(C)c1C | 21 | -11 | 3 | 50* | 2 | -1 | · | 82*
Cc1ccc(C(=O)Nc2nc(-c3cccnc3)cs2)o1 | -11 | -1 | 7 | -4 | 3 | 4 | · | ·
CCc1cc(C(=O)Cc2ccc(F)cc2)c(O)cc1O | 25 | 18 | -12 | 36 | 2 | 23 | · | ·
Cc1ccc2nc(NC(=O)COC(=O)c3ccccn3)sc2c1 | 19 | 25 | -11 | 59* | 1 | 43* | 26 | 70*
COC(=O)c1cc(=O)n(Cc2ccc(F)cc2)c(=Nc2ccccc2)s1 | 11 | · | 2 | 18 | -3 | 7 | · | ·
CC(C)N1CCc2c(sc(NC(=O)c3nc4ccccc4s3)c2C(N)=O)C1 | -11 | -22 | 47 | 42 | -3 | 44* | 22 | ·
CN(C1CCCCC1)S(=O)(=O)c1ccc(NC(=S)NC(=O)c2cccs2)cc1 | 33 | 6 | 14 | 38 | 1 | 51* | 36* | ·
CC1CC(C)CN(C(=S)Nc2ccc(SC(F)F)cc2)C1 (configuration not stated) | 34 | 22 | 26 | 54* | 5 | 52* | -2 | 52*
SMILES | tim10-1 inh | NALP1 yeast inh | NLRP3 yeast inh | tim23-1 inh | V-ATPase pHluor | TIM10 inh | tim10 confirm | tim23-1 confirm
COc1cccc(-c2ccc(SCC(=O)c3ccccc3)nn2)c1 | 23 | -4 | -59 | 12 | -1 | 42* | 42* | ·
COc1cccc(OCc2cc(C(=O)N3CCN(C)C(c4ccccc4)C3)no2)c1 (configuration not stated) | 39 | 14 | 21 | 53* | -3 | 41* | 50* | 48*
C=CCn1c(SCc2ccccc2)nc(O)cc1=O | 8 | 16 | 2 | 17 | -3 | 4 | · | ·
COc1ccc(-c2n[nH]c(C)c2-c2cnn(-c3ccccc3)c2)c(O)c1C | 39 | 8 | 9 | 51* | -3 | 48* | 45* | 59*
CCn1c(=O)c([N+](=O)[O-])c(Cl)c2ccccc21 | 33 | -16 | 9 | 37 | 20* | 78* | 79* | ·
O=C1CCCCCN1Sc1ccccc1 | 31 | 2 | 7 | 58* | -1 | 51* | 35* | 29
O=C(NOCc1ccccc1)OCc1ccccc1 | · | · | · | · | 4 | · | · | ·
COc1ccc(CC(=O)Nc2c3c(nn2-c2ccccc2C)CS(=O)C3)cc1 (configuration not stated) | 14 | -8 | 0 | 97* | 1 | -12 | · | 4
Cc1cccc(NC(=O)C23CCC(C)(C(=O)O2)C3(C)C)c1 (configuration not stated) | -4 | -4 | -4 | 4 | -2 | -23 | · | ·
O=C(Nc1nccs1)c1ccc(CSc2ccccc2)o1 | -27 | 11 | 2 | 24 | 2 | -39 | · | ·
O=C(N/N=C/c1cc(Cl)cc(Cl)c1O)c1ccncc1 | 2 | -26 | 17 | 54* | 1 | 38 | · | 62*
COC(=O)N/N=C/c1c(C)c(C(=O)c2ccc(F)cc2)n2ccccc12 | 30 | 36 | 33 | 26 | -2 | 22 | · | ·
COc1ccc(S(=O)(=O)Nc2cccc(-c3ccc(N4CCCCCC4)nn3)c2)c(OC)c1 | 13 | -2 | 5 | 5 | 0 | 7 | · | ·
Cc1cc(C)cc(-n2c(C)cc(/C=C3\C(=N)N4N=C(CC(C)C)SC4=NC3=O)c2C)c1 | -6 | 32 | 25 | 3 | 2 | 0 | · | ·
CCc1c(C)sc2nc(SCC(=O)Nc3cc(C)on3)n(CCOC)c(=O)c12 | 9 | 0 | 4 | 16 | 0 | 2 | · | ·
CC(C)(C)c1ccc(S(=O)(=O)N2CCC(c3nc4ccc(Cl)cc4[nH]3)CC2)cc1 | 26 | 8 | 13 | 64* | 1 | 50* | 56* | 22
CCOc1ccc(/C=C/C2=CC(C)(C)NC(=S)N2)cc1 | 30 | 4 | 21 | -33 | · | -95 | · | ·

Source: PubChem (several laboratories)
